Reference: the supplement of paper PMC6555819

Experiments:
Assay in all cases: PBM binding z-score (relative to random genomic background probes); higher = stronger binding; sequences stand for … in GC…GCGATTGACAGCGTAGAATGAAGG
[1] = tested on: RARb homodimer (NR concentration 270 nM)
Summary of the method: (§1)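 Ligand-free nuclear receptor dimers were applied to custom Agilent 4×180K protein-binding microarrays whose double-stranded probes carried direct-repeat seeds, single-nucleotide variants, half-site ablations and random human genomic background sequences in 34-nt variable regions. Incubation lasted 1 h. Binding z-scores were computed against the random background probes from regression-normalized fluorescence.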

[2] = tested on: RARg:RXRa (NR concentration 270 nM, RXRa partner concentration 90 nM)
Summary of the method: as §1

[3] = tested on: RARg homodimer (NR concentration 270 nM)
Summary of the method: as §1

[4] = tested on: RXRa DBDmut IVT, anti-RXR (DBD mutation: RXRa K156A/R161A, NR concentration 90 nM)
Summary of the method: as §1

[5] = tested on: RXRa homodimer (NR concentration 180 nM)
Summary of the method: as §1

[6] = tested on: THRa:RXRa (NR concentration 90 nM, RXRa partner concentration 90 nM)
Summary of the method: as §1

[7] = tested on: THRa homodimer (NR concentration 90 nM)
Summary of the method: as §1

[8] = tested on: VDR:RXRa (NR concentration 270 nM, RXRa partner concentration 90 nM)
Summary of the method: as §1

[9] = tested on: VDR homodimer (NR concentration 270 nM)
Summary of the method: as §1

Sequence	PBM binding z-score [1]	PBM binding z-score [2]	PBM binding z-score [3]	PBM binding z-score [4]	PBM binding z-score [5]	PBM binding z-score [6]	PBM binding z-score [7]	PBM binding z-score [8]	PBM binding z-score [9]
GCAGAAAGGTGAAACGCAGGTAACTCAGGGTGGC	1.55	3.22	1.84	0.00146	2.31	2.25	-0.396	0.145	-0.808
CCTACTGGGCCATTCAGAGGTCATTGAACATATG	4.05	4.74	3.46	1.03	4.17	3.33	1.65	4.16	4.01
ACTTACGGGTCAAAGAGGTTATAGCACGCGTATA	3.42	5.32	4.72	2.54	6.31	3.45	0.218	7.09	3.59
TTACCAAGGTGTGCTGAGGTCGTTGATCCAACTC	1.18	0.184	-0.154	0.555	0.725	3.24	1.77	2.39	2.39
CCGACTGGGGCAGAAAGGTTCCCATACCATCCGG	0.053	-0.0575	0.0675	-1.16	-0.265	-0.504	-0.737	-0.573	-0.826
TCTTGTAGAACAACAGGAGGTTAAGAAAGATCGA	0.958	0.377	0.286	0.511	0.875	0.726	-0.422	0.492	-0.182
TCTGCTAGGTCAACGATGGCCAGCTAATCTGCTA	2.85	3.75	4.72	0.868	2.35	2.6	0.486	1.13	-0.708
CCTACTGGGCCACGAAAGATCATTGATTCAGTGA	-0.335	-0.154	0.283	-0.361	0.0459	-0.0965	-0.393	-0.306	-0.52
ACGGACAGGTGATGAAGGTAACTCAGGCTATCAT	0.711	0.496	0.813	0.19	0.31	1.02	0.438	0.367	0.327
AGTCAAAGTTCATCGAGGTAACGTAAGATATGCT	4.15	5.57	6.25	4.45	4.87	3.97	1.19	6.17	5.6
ATATGTAGGTTAGCTGGGGTCATGCAGACTAGGC	4.19	4.65	3.65	1.38	6.31	5.42	3.72	5.85	4.15
ATCGAAAGGTTGAGGTGAGTATAGAGAAAGGGAA	1.24	1.39	1.25	-0.21	1.16	2.38	1.27	0.543	0.34
CTAGACAGGTGAAAGGTAACTCAGTCTGGTACGC	0.55	1.36	0.619	-0.39	2.23	0.865	-0.398	0.828	-0.464
TCTAGTAGGTTAGGGGCATTCAGAATGGCGTCGA	1.31	0.656	0.586	1.42	0.98	1.03	0.797	1.04	1.39
AATACAGGGTCATCGTAGGCCAGAGTTCGCACAG	3.88	5.67	5.21	3.68	6.43	4.77	1.65	5.79	5.37
TCTTGTAGATCAGCAGGTGAAGAAAGCTGGCCAA	-0.153	-0.237	-0.356	0.475	0.184	0.0556	-0.332	0.208	-0.766
ATCGAAAGGTCGAAGAGGTGAGTATACACCGTTT	2.74	4.11	4.08	0.936	4.41	2.73	-0.077	4.47	0.745
ACTATTAGTTGACTTAAGGCAACCGATACGACGC	0.11	0.623	0.592	0.8	0.347	2.4	0.592	0.358	0.124
TGAATGAGGTTAAAGATAAGGGAACGTGGCGTCG	0.5	2.21	1.32	1.25	2.88	2.37	0.283	1.36	0.766
CAAATTAGGTCACAGAGGTCAAAGTCCGTGCGTA	5.59	7.24	7.81	3.72	7.43	4.73	3.68	8.12	6.37
TCATAGAGGTAATACAGGTGAAAGTCGGCATCTA	0.233	0.441	0.488	1.01	1.16	1.4	-0.345	1.07	0.0318
TAACCTAGGTCATGGGCCAGTATACCACGCGAAC	3.63	5.07	5.12	1.07	4.02	3.3	1.87	2.88	1.35
TCTTGTAGATCAAGCAAGTTAAGAAAGCCTGAGT	-0.703	-0.21	-0.386	0.582	-0.066	0.341	-0.759	0.328	-0.186
CCTTACGGGTCACGACGTTATAGCACGACGAGCG	3.34	5.56	5.15	0.951	6.26	2.99	0.181	3.73	0.722
CCTACTGGGCCAAAAAGGTCATAGATGCCGATAA	4.35	4.63	4.54	0.263	5.22	3.08	0.589	4.4	2
ACTAGCAGGCCAAGTTTGGGTCACTAAAACAAAG	2.17	2.1	1.53	-0.281	0.88	2.52	0.917	0.553	0.383
